In PubChem BioAssay (EPA / NIEHS):
Records with an inconclusive call do not appear. Active and inactive are the calls of the source. How the source made its calls: active means hit-call score of the fitted dose curve at least 0.9, where 1 is the maximum; inconclusive means response in the unintended direction; inactive means score below 0.9.

molecular target: human RAR-related Orphan Receptor beta (RORb), RORB (gene 6096) (UniProt Q92753); experiment: ATG_RORb_TRANS: Attagene TRANS-FACTORIAL HepG2 Assay for human RAR-related Orphan Receptor beta (RORb) (AID 2283010)
Sequence (Q92753 whole entry, looked up): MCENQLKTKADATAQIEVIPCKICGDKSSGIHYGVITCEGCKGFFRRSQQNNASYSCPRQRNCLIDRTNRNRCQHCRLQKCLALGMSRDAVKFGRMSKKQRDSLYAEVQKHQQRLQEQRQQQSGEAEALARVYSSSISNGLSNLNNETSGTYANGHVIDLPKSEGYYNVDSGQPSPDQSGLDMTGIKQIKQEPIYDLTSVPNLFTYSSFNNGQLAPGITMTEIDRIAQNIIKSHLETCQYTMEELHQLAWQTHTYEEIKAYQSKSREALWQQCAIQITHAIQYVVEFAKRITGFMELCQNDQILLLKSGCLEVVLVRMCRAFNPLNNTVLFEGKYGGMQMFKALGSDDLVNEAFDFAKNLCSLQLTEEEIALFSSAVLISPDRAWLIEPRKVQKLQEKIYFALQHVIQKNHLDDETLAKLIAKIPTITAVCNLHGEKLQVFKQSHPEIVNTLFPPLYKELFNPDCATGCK
Method: ATG_TRANS is a cell-based, multiplexed-readout assay that uses HepG2, a human liver cell line, with measurements taken at 24 hours after chemical dosing in a 24-well plate.ATG_RORb_TRANS is one of 30 assay component(s) measured or calculated from the ATG_TRANS assay. It is designed to make measurements of mRNA induction, a form of inducible reporter, as detected with fluorescence intensity signals by Reverse transcription polymerase chain reaction (RT-PCR) and Capillary electrophoresis technology.Data from the assay component ATG_RORb_TRANS was analyzed into 1 assay endpoint. This assay endpoint, ATG_RORb_TRANS, was analyzed in the positive analysis fitting direction relative to DMSO as the negative control and baseline of activity. Using a type of inducible reporter, measures of mRNA for gain-of-signal activity can be used to understand the reporter gene at the transcription factor-level as they relate to the gene RORB. Furthermore, this assay endpoint can be referred to as a primary readout, because this assay has produced multiple assay endpoints where this one serves a reporter gene function. To generalize the intended target to other relatable targets, this assay endpoint is annotated to the nuclear receptor intended target family, where the subfamily is orphan.
Human liver HepG2 cells are transiently transfected with multiple reporter transcription units (MRTUs) in 6-well plates using FuGene 6 reagent (Roche; 3 ml FuGene/1 mg DNA). The MRTU constructs are regulated by a cis-regulating element (promoter). […] A major difference between the CIS and TRANS system is that in CIS activities of endogenous TFs are measured, whereas the TRANS assay evaluates changes in activities of exogenous, chimeric NR-Gal4 proteins. […] At the end of 24 hour incubation, total RNA was isolated using TriZol reagent (Invitrogen). The isolated RNA is then reverse-transcribed using oligo(dT) primer and Mo-MLV reverse transcriptase (Invitrogen) with DNAse I (Ambion) treatment for 30 min. The one-tenth of the produced cDNA was amplified by PCR using Taq DNA polymerase (Invitrogen) and two reporter sequence-specific primers. The PCR products were fluorescently labeled by primer extension with 6-arboxyfluorescein (6-FAM) 5'-labeled reporter sequence-specific primer (2 min at 95 C, 20 s at 68 C and 10 min at 72 C) and these products were digested with 5U of HpaI (New England Biolabs) for 2h at 37 C. The fragments were purified using Qiaquick PCR columns (Qiagen), analyzed on an ABI 3130xL genetic analyzer (Applied Biosystems) with peak positions identified by using a set of X-rhodamine (ROX)-labeled MapMarker1000 molecular weight standards (BioVentures). The raw capillary electrophoresis data was processed using Attagraph software (Attagene).

outcome, inactive:
CC(C)=CCCC(C)CCO (centres undefined)
NC(=O)NO
Cc1ccc(N)cc1O
CC(C)=CCC/C(C)=C/CO
CCOC(=O)COc1ccc2c(c1)CC(NCC(O)c1cccc(Cl)c1)CC2 (centres undefined)
CCN(C(=O)c1cc(C)cc(OC[C@H](C)Nc2ccncc2)c1)C(C)C
CC(C)(O)c1coc(S(=O)(=O)NC(=O)Nc2c3c(cc4c2CCC4)CCC3)c1
CCCCC(CC)COC(=O)CCCCCCCCC(=O)OCC(CC)CCCC (centres undefined)
CC1=CC(=O)CC(C)(C)C1
Cn1c(=O)c2c(ncn2C)n(C)c1=O
Cn1cnc([N+](=O)[O-])c1Sc1ncnc2nc[nH]c12
CC[C@H]1OC(=O)[C@H](C)[C@@H](O[C@H]2C[C@@](C)(OC)[C@@H](O)[C@H](C)O2)[C@H](C)[C@@H](O[C@@H]2O[C@H](C)C[C@H](N(C)C)[C@H]2O)[C@](C)(O)C[C@@H](C)C(=O)[C@H](C)[C@@H](O)[C@]1(C)O
O=C(O)CCN(C1(C(=O)NO)CCCC1)S(=O)(=O)c1ccc(Oc2ccc(F)cc2)cc1
CC(C)CCCCCCOC(=O)c1ccc(C(=O)OCCCCCCC(C)C)c(C(=O)OCCCCCCC(C)C)c1
O=C(NS(=O)(=O)/C=C/c1ccccc1)c1ccc(F)cc1Cl
On1ccccc1=S
O=c1n(CC2CO2)c(=O)n(CC2CO2)c(=O)n1CC1CO1 (centres undefined)
CC(=O)OCCC(C)C
O=C(OC[C@H]1O[C@@H](OC(=O)c2cc(O)c(O)c(OC(=O)c3cc(O)c(O)c(O)c3)c2)[C@H](OC(=O)c2cc(O)c(O)c(OC(=O)c3cc(O)c(O)c(O)c3)c2)[C@@H](OC(=O)c2cc(O)c(O)c(OC(=O)c3cc(O)c(O)c(O)c3)c2)[C@@H]1OC(=O)c1cc(O)c(O)c(OC(=O)c2cc(O)c(O)c(O)c2)c1)c1cc(O)c(O)c(OC(=O)c2cc(O)c(O)c(O)c2)c1
Cc1ccc(C)c(O)c1
COCCOc1cc2cc(C(=O)NC3CCN(C(C)C)CC3)n(CC(=O)Nc3ccc(Cl)cn3)c2cn1
CCCCC(CC)COC(=O)c1ccc(C(=O)OCC(CC)CCCC)cc1 (centres undefined)
Nc1nc2ncc(CNc3ccc(C(=O)N[C@@H](CCC(=O)O)C(=O)O)cc3)nc2c(=O)[nH]1
CC(=O)c1ccc2c(c1)[C@H](NC(=O)c1ccc(F)cc1)[C@@H](O)C(C)(C)O2
CCc1cc(SCc2sc(-c3ccc(C(F)(F)F)cc3)nc2CN2CCN(c3ccc(OC)cc3)CC2)ccc1OCC(=O)O
O=C(O)c1cc(N=Nc2ccc(S(=O)(=O)Nc3ccccn3)cc2)ccc1O
CC/C(=C\C(=N/O)C(N)=O)C(C)[N+](=O)[O-] (centres undefined)
Nc1cccc(N)c1
COc1ccc(/C=C/S(=O)(=O)NC(=O)c2ccc(C)cc2Cl)cc1
